# Reference: PubChem BioAssay (NCI)
# Compounds without any hit were thinned out: in the full panel of roughly 83,000, 20% have a hit.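 Values shown are percent growth following 48 h exposure of cells in 96-well plates to a single concentration of compound; below 10 was considered active.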 Active and inactive are the calls of the source.
# Test system: HL-60(TB) leukemia
# Assay: NCI-60 one-dose screen, 48 h (100 = growth as untreated, 0 = no growth, -100 = all killed)
# Details: 10 µM unless noted
row,SMILES,growth
1,O=C(c1ccc(Cl)cc1)C1C(c2ccccc2)C1[N+](=O)[O-] (stereo not given),99.3% (inactive)
2,C=CCN1C(=O)/C(=C/C(=O)OC)S/C1=N\NC(=O)c1cc2ccc1/C=C\c1ccc(cc1)/C=C\2,91.8% (inactive)
3,ClC1=C(Cl)C(Cl)=C(Cl)C1=Cc1ccc(Cl)cc1,-4.27% (active)
4,COc1ccc2c(c1)Oc1nc(N)c(C#N)c(N)c1C2Sc1ccc(SC)cc1 (stereo not given),-22.3% (active)
5,c1coc([C@@H]2C[C@@H]3Cc4ccc5ccccc5c4N2O3)c1,100% (inactive)
6,CC1CN(/N=C/c2ccc([N+](=O)[O-])o2)C(=N)O1 (stereo not given),99.8% (inactive)
7,CC(C)C/C(=N\NC(=O)c1ccncc1)c1cc(Cl)ccc1O,-32.3% (active)
8,C=CC(=O)Nc1cc2c(Nc3ccc(F)c(Cl)c3)ncnc2cc1C#CC(C)(C)N1CCN(C)CC1,-47.6% (active)
9,COc1cc2ncn3c(=O)c4c5c(sc4nc3c2cc1OC)CCCC5,106% (inactive)
10,NC(=O)CC(NC(=O)COc1ccc(Cl)cc1Cl)C(=O)O (stereo not given),109% (inactive)
11,COc1cc(-c2cc(C(=O)N3CCN(C(=O)c4ccccc4NCc4ccco4)CC3)nc3cc(-c4ccccc4)nn23)cc(OC)c1OC,11.6% (inactive)
12,COc1ccc(C2C=C(c3ccc(N)cc3)N=C3SC=CN32)cc1OC (stereo not given),105% (inactive)
13,CC/C(=C\c1ccc(OC)cc1)C(=O)c1ccc(OC)cc1,131% (inactive)
14,O=C1Nc2c(ccc(Cl)c2Cl)/C1=C/c1ccc([N+](=O)[O-])cc1,74.1% (inactive)
15,O=c1[nH]c(=O)n(Cc2ccc(F)cc2)cc1F,88.7% [50 µM] (inactive)
16,CSc1nc(C)c(C(=O)CCN2CCN(c3ccccn3)CC2)s1,102% (inactive)
17,CC(=O)c1c(C)nc(SCC(=O)Nc2cccc(O)c2)n1-c1ccc(Cl)cc1,88.3% (inactive)
18,S=C(SSC(=S)N(c1ccccc1)c1ccccc1)N(c1ccccc1)c1ccccc1,85.1% (inactive)
19,Nc1ccc(N)c([N+](=O)[O-])c1,110% (inactive)
20,COc1ccc(Cl)cc1Nc1nc(C(F)(F)F)ccc1C(=O)N/N=C/c1ccccc1Cl,-11.3% (active)

row,SMILES,growth
1,COc1c2ccoc2c(/C=C/C=O)c2oc(-c3ccccc3)cc(=O)c12,7.67% (active)
2,COc1ccc2cc(-c3ccc(-c4ccc(C(=N)N)cc4)s3)ccc2c1,100% (inactive)
3,Cc1nnc(-c2ccc3c(c2)nc(/C=C/c2ccccc2)n3C2CCCCC2)o1,65.3% (inactive)
4,C#CCOC(=O)C(N)CS (stereo not given),120% (inactive)
5,COc1ccc(OCC(=O)Nc2ccc(-c3nc4ccccc4s3)cc2C)cc1,48.2% (inactive)
6,Cc1nn2c(-c3nc4cc(Cl)c(Cl)cc4[nH]3)c(-c3ccc(F)cc3)nc2s1,106% (inactive)
7,COc1c(Cl)cc(Cl)cc1Cl,98.7% (inactive)
8,O=c1[nH]nc(-c2ccc(Br)cc2)c2sc(NC(=S)Nc3ccc(Cl)cc3)nc12,94.2% (inactive)
9,Cc1nc2cc(Nc3nc(NCCO)nc(Nc4ccc(F)cc4)n3)ccc2n1Cc1ccccc1,-26.8% (active)
10,Clc1cccc(CNc2c3ccccc3nc3ccccc23)c1,9.02% (active)
11,CN(C)c1ccc(N=Cc2ccc(N3CCOCC3)cc2)cc1,16.6% (inactive)
12,O=C1c2ccccc2C(=O)c2c(O)c(Cl)cc(O)c21,122% (inactive)
13,Oc1cc(Nc2ccnc3cc(Cl)ccc23)c2ncccc2c1,93.1% (inactive)
14,c1ccc(C2Cc3ccccc3C2=NC2CCCCC2)cc1 (stereo not given),98.2% (inactive)
15,CCCCCCCC/C=C/CCCCCCCCC1=NCCN1CCO,8.59% (active)
16,CC(C)OP(=O)(O)c1ncc(-c2ccc(C(F)(F)F)cc2)c(NC2CCCCCC2)n1,44.4% (inactive)
17,O=S(=O)(NCCCNc1cc(-c2cn(-c3ccccc3)nc2-c2cccc(O)c2)ccn1)c1ccc(C(F)(F)F)cc1,25% (inactive)
18,COc1cc(-c2cc(-c3nc4ccc(F)cc4[nH]3)[nH]n2)cc(OC)c1OC,-35% (active)
19,COc1ccc(CNc2ccc3nc(NC(=O)CN4CCCCCC4)sc3c2)cc1,47.4% (inactive)
20,COc1cc(CNS(=O)(=O)c2ccc(C)cc2)ccc1OCc1cn(-c2ccc(Br)cc2)nn1,106% (inactive)
